# Screens as filed in PubChem BioAssay.
# AHR act: activators of human aryl hydrocarbon receptor; AHR-responsive luciferase reporter cells, luminescence; activation, % at 5 µM; 320,000 compounds, 2.5% hits; AID 2796; in the data active = activation above about 47%
# HSF1 activator: increases HSF-1 driven luciferase reporter signal; NIH3T3-HGL HSF-1 luciferase reporter, MG132, 8 h; 100% = twice DMSO control signal; 300,000 compounds, 1.7% hits; activation, % at 9 µM;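 active = mean replicate activation of at least 50% with a set share of replicates each reaching 50%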
# FXN GAA850 act: increases GAA850 frataxin promoter reporter activity. HEK293 lucGAA850 FXN promoter luciferase reporter, 24 h; percent of 10 µM SAHA response. activation, % at 6 µM. 360,000 compounds, 0.56% hits. AID 540364;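 active = activation above the average of all compounds screened plus 3 SD, cutoff fixed separately per campaign, cut at about 7.5% in these data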
# HSF1 inhib: HSF1 inhibition | activity change, negative = inhibition, % at 7.5 µM (by protocol) | 300,000 compounds, 0.77% hits | NIH3T3-HGL HSE-luciferase, MG132-induced, luminescence 8 h; active compounds read low;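 active = more than half of replicate wells show activity change below -50%, luminescence cut by over half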;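 also: luciferase reports HSF-1 transcriptional activity via heat shock element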
# Numbers stand for hits; 0 = inactive; ? = inconclusive; - = no result shown. In the library only some 4.6% were active in any assay of this set; here they are far more common.
SMILES,AHR act,HSF1 activator,FXN GAA850 act,HSF1 inhib
Cc1ccc([N+](=O)[O-])cc1NC(=O)c1ccc(-c2ccccc2)cc1,67.1,0,0,0
O=C(COc1cccc(C(F)(F)F)c1)NCC(c1cccs1)N1CCOCC1 (centres undefined),0,-,0,-
Cn1c(=O)n(CCc2ccccc2)c(=O)c2c1nc1n2CCCN1CCc1ccccc1,82.8,0,0,0
COCCNCCCOc1ccc(C(C)(C)c2ccccc2)cc1,0,0,0,0
Cc1ccccc1NC(=O)c1ccccc1NC(=O)c1ccco1,0,0,0,0
C=CCn1c(C)cc(C(=O)CSc2n[nH]c(N)n2)c1C,50,0,0,0
COc1ccc(NC(=S)N2CCN(Cc3ccc(C)cc3)CC2)cc1,0,0,0,0
Cc1cc(=O)oc2cc(OCC(O)Cn3ccnc3)ccc12 (centres undefined),52,0,0,0
O=C(Cc1ccc(Cl)cc1)NCCS(=O)(=O)N1CCN(c2ccccc2)CC1,0,0,0,0
COc1ccc(-c2cc(C(F)(F)F)c(C#N)c(SCC(=O)Nc3nc(C)co3)n2)cc1,0,0,0,0
CCc1c(C2(O)CCCCC2)[nH]c2cc(C(F)(F)F)ccc12,0,0,0,0
Cc1cccc(NS(=O)(=O)c2ccc3c(c2)CCC(=O)N3)c1,0,0,0,0
C=CCOn1c(=O)c(-c2cc3ccccc3o2)[n+]([O-])c2ccccc21,64,0,0,0
CCOC(=O)c1c(/N=C/N(C)C)sc(/C=N/Nc2ccccc2)c1-c1ccc(Cl)cc1,92.1,0,0,0
O=C(Nc1nc2ccccc2[nH]1)c1ccccc1OC(F)F,51,60,0,0
CC(=O)Nc1ccc(CN2CCCC(C(=O)c3cccc(C(F)(F)F)c3)C2)cc1 (centres undefined),0,0,0,0
ClCC1CSC(=NC23CC4CC(CC(C4)C2)C3)O1 (centres undefined),0,59,0,0
Cc1cc2ccccc2c(=O)n1CC(=O)Nc1ccc2c(c1)OCO2,0,0,0,-68
CCOC(=O)C1=C(c2ccccc2)NC(=O)NC1c1ccsc1 (centres undefined),-,0,0,-51
Cc1ccc2c(c1)c1c(n2CC(O)Cn2nc(C)c(Br)c2C)CCCC1 (centres undefined),0,0,0,0
COc1ccccc1N1CCN(/N=C/c2cccc(Cl)c2)CC1,0,60,0,0
N#CCCN(Cc1cccs1)C(=O)Nc1ccc(F)cc1,0,0,0,0
CC(C)CC1C(=O)N(Cc2cn(CCC3OCCCO3)nn2)CCS(=O)(=O)N1Cc1ccc(-c2cccc(CO)c2)cc1 (centres undefined),-,-,0,-
c1nc(NCc2ccc3c(c2)OCO3)c2cc(-c3ccc4c(c3)OCCO4)ccc2n1,0,-,0,-
Cc1ccc(N=C(NOCc2ccc(Cl)cc2Cl)c2nonc2N)c(C)c1,0,59,0,0
SMILES,AHR act,HSF1 activator,FXN GAA850 act,HSF1 inhib
Cc1nnc(N/N=C/c2cc(C)n(-c3ccc(F)cc3)c2C)n1N,0,0,0,-96
Cn1c(Cn2c(=O)sc3ccccc32)nnc1SCc1cccc(F)c1,0,0,0,0
Nc1ccccc1SC1CC(=O)N(c2ccc3c(c2)OCO3)C1=O (centres undefined),72,0,0,0
c1ccc(-[n+]2nc(Nc3cccc4ccccc34)sc2-c2c3ccccc3cc3ccccc23)cc1,62.3,-,0,-
COc1ccccc1C(=O)NCC(c1cccs1)N1CCc2ccccc21 (centres undefined),0,0,0,0
Cc1cccnc1NC(=O)c1c(O)c2ccccc2n(C)c1=O,53.5,0,0,0
CCOC(=O)N1CCC2(CC1)C(C#N)=C(N)Oc1n[nH]c(C)c12,0,0,0,0
CC1=C(C(=O)N2CCOCC2)CC(CC(=O)NCCN2CCOCC2)C(=O)N1Cc1ccc(C(C)(C)C)cc1 (centres undefined),-,-,0,-
CCOc1[nH]n(-c2ccccc2)c(=O)c1C=NCc1ccncc1,0,0,0,0
CC1(C)C2CCC(C2)C1(C)N=C1OC(CCl)CS1 (centres undefined),0,0,0,0
O=[N+]([O-])c1ccc(/C=N/n2cnc3ccccc32)s1,0,63,0,0
Cc1ccccc1NC(=O)COC(=O)CCc1nc2ccccc2c(=O)[nH]1,0,0,0,0
Cc1cc(C(=O)Cn2cncn2)c(C)n1CCc1ccc(F)cc1,60,0,0,0
COc1cc(NCCCC(C)N)c2ncccc2c1 (centres undefined),-,0,0,0
O=C(O)COc1ccc(/C=N/n2c(COc3ccccc3)nc3ccccc3c2=O)cc1,0,0,0,0
Cc1ccc(C(=O)OCC(=O)Nc2ccc3c(c2)OCCO3)cc1C,-,-,0,-
COc1cccc(NC(=O)c2cc3ccccc3o/c2=N\O)c1,0,?,0,0
